Source: PubChem BioAssay (NCI)
The panel holds about 83,000 compounds, 20% with a hit somewhere; the sample as a whole holds those more often.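 Compound tested at a single concentration for 48 hours in 96-well plates; a percent growth value below 10 was scored as active.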 Unmarked numbers belong to inactive results. Activity calls are given as the source filed them.

What follows are compounds tested on MDA-MB-468 breast (assay: NCI-60 one-dose screen, 48 h (100 = growth as untreated, 0 = no growth, -100 = all killed)). Conditions: 10 µM unless noted.

Row | Structure (SMILES) | growth
1 | COc1cc(-c2ccc(N=Nc3c(O)c(C(=O)Nc4ccccc4OC)cc4ccccc34)c(OC)c2)ccc1N=Nc1c(O)c(C(=O)Nc2ccccc2OC)cc2ccccc12 | 95%
2 | N#Cc1c(N)nc(-c2cc(F)cc(C(F)(F)F)c2)nc1-c1ccccc1F | 62.8%
3 | CCCCNC(=O)c1ccc2c(c1)nc(-c1ccccc1)n2C1CCCCC1 | 123%
4 | O=C1c2ccccc2-c2nccc3cc(Cl)nc1c23 | -87.2% (active)
5 | C=C(C)[C@@H]1CC[C@]2(C#N)CC[C@]3(C)[C@H](CC[C@@H]4[C@@]5(C)CCCNC(C)(C)[C@@H]5CC[C@]43C)[C@@H]12 | 19.3%
6 | O=C(N/N=C/c1cc2ccccc2c2ccccc12)c1cc(O)c(O)c(O)c1 | 64.9%
7 | C=C1C(=O)O[C@H]2[C@H]1CC/C(CNS(=O)(=O)c1ccc3ccccc3c1)=C\CC[C@@]1(C)O[C@@H]21 | -54% (active)
8 | COc1cc(-c2n/c(=C\c3c(O)[nH]c4ccccc34)cc3c2=Nc2ccccc2-3)cc(OC)c1OC | 5.24% (active)
9 | O=C(Nc1cccc(C2=NCCN2)c1)c1ccc(OCCCOc2ccc(C(=O)Nc3cccc(C4=NCCN4)c3)cc2)cc1 | -24.4% (active)
10 | CCNc1nc2c(cnn2C)c(=O)[nH]1 | 97.4%
11 | Cc1ccc(C(=O)O)o1 | 112%
12 | Cc1cc(C)c(-c2cc(O)c(-c3c(C)cc(C)cc3C)cc2O)c(C)c1 | 4.15% (active)
13 | Cn1c(=O)c2nc(/C=C/c3ccccc3)c(=O)[nH]c2n(C)c1=S | 103%
14 | CCOC(=O)c1nc(Nc2ccc(NC(=O)Nc3ccc(F)cc3)cc2)c2ccccc2n1 | 80.3%
15 | O=C(Nc1ccccc1)Nc1nc2ccc([N+](=O)[O-])cc2[nH]1 | 22.1%
16 | N#Cc1ccc(NC(=O)Nc2nc3ccc(OC(F)(F)F)cc3s2)cc1 | -2.64% (active)
17 | CC(=O)NC(O)C(Cl)Cl (stereo not given) | 106%
18 | CCOC(=O)c1sc(NCC(=O)Nc2cccc([N+](=O)[O-])c2)c(C(=O)OCC)c1C | -47.4% (active)

Row | Structure (SMILES) | growth
19 | O=C(O)c1ccc2c(c1)C(=O)N(Cc1ccccc1)C2=O | 96.2%
20 | CC(=O)Nc1ccc(S(=O)(=O)NC(CCC(=O)Nc2ccc(Cl)cc2)C(=O)O)cc1 (stereo not given) | 98.8%
21 | Cc1ccccc1N1C(=O)c2cc(S(N)(=O)=O)c(Cl)cc2NC1C (stereo not given) | 119%
22 | O=[N+]([O-])c1ccc(N=Nc2ccccc2)cc1 | 109%
23 | CCSc1nnc2n(Cc3ccccc3)c(=O)c3c(C)c(C(N)=O)sc3n12 | 101%
24 | O=C(C(Br)C(Br)c1ccccc1)C(Br)C(Br)c1ccccc1 (stereo not given) | -44.4% (active)
25 | COc1ccc(/C=C2\CN(Cc3cn(CCCNc4ccnc5cc(Cl)ccc45)nn3)C/C(=C\c3ccc(OC)c(OC)c3)C2=O)cc1OC | -11.1% (active)
26 | c1ccc(CCn2nnc3c(Nc4ccc(N5CCOCC5)cc4)ncnc32)cc1 | 76%
27 | COC1/C=C/OC2(C)Oc3c(C)c(O)c4c(O)c(c(C=NOC(c5ccccc5)c5ccccc5)c(O)c4c3C2=O)NC(=O)/C(C)=C/C=C/C(C)C(O)C(C)C(O)C(C)C(OC(C)=O)C1C (stereo not given) | 3.6% (active)
28 | c1ccc(-c2n(Cc3ccc4ccccc4n3)cc[n+]2Cc2ccc3ccccc3c2)cc1 | -33.5% (active)
29 | COc1cnc2c(c1)C(=O)c1c-2n(CCCN2CCNCC2)c(=O)c2cc([N+](=O)[O-])ccc12 | -74.8% (active)
30 | C=C1CCC2(C#N)[C@H]3[C@H](CC[C@@H]2C)[C@@H](C)C[C@@H](CC(C)(C)NC(=O)CN2CCC2=O)[C@H]13 (stereo not given in full) | 58%
31 | COc1cc(C2CC(c3ccc(Cl)cc3)=NN2C(C)=O)ccc1Oc1nc2c(c(=O)n(C)c(=O)n2C)n1C (stereo not given) | 76.6%
32 | O=S(=O)(Nc1ccsc1-c1nc(-c2ccccc2)no1)c1cc(Cl)cc(Cl)c1 | 88.6%
33 | COc1ccc2oc(-c3ccc(Cl)cc3)c(N3CCN(C)CC3)c2c1 | -53.5% (active)
34 | CC(=O)N1CCN(CCNC(=O)n2cc(-c3ccncc3)c(-c3ccc(O)c(Cl)c3)n2)CC1 | 112%
35 | C#CCNC(=O)CC[C@]1(C)[C@H]2CC[C@@H]3[C@@H]([C@@](C)(O)CCC=C(C)C)CC[C@@]3(C)[C@]2(C)CC[C@H]1C(=C)C | 48.5% [100 µM]
